CYP2C19 activ – human CYP2C19 activators, primary screen, biochemical, luminescence; AID 1025, 2008; activation factor at 5 µM; 96,000 tested, under 10 active; Cytochrome P450 2C19 (Homo sapiens), P33261; recombinant CYP2C19, luciferin-H EGE luminescence; active compounds read high; 0 = fully inhibited enzyme, 1 = untreated enzyme;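 active = activation factor of at least 2 at 5 µM in the primary screen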;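 also: 0 = wells with 2.5 mM tranylcypromine and 1 = vehicle-only wells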
CYP2C19 inhib – blockers of cytochrome P450 2C19 activity – biochemical, luminescence, ADME assay, primary screen. inhibition, % at 5 µM. AID 778, 2007. 21% of 96,000 active. CYP2C19 Supersomes, luciferin-H EGE luminescence, 30 min;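 active = CYP2C19 inhibition above a set limit at 5 µM in the primary screen, cut at about 50% in these data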;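 also: plate controls were negative control wells for no effect and 2.5 mM tranylcypromine positive control for full effect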
PostGolgi yeast – phenotypic screen on post-Golgi transport, primary screen | post-Golgi transport phenotypic cell assay | inhibition, % at 10 µM | 0.9% of 98,000 active | AID 739, 2007;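 also: yeast cells grown in 1536-well plates; yeast grown about 18 h at 30C before absorbance read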
CYP2C9 inhib – blockers of cytochrome P450 2C9 activity – biochemical, luminescence, ADME assay, primary screen; P11712; CYP2C9 Supersomes, luciferin-H conversion; inhibition, % at 5 µM; AID 777, 2007; 20% of 96,000 active;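 active = blocking of liver enzyme CYP2C9 beyond about 50% at 5 µM, limit read from the data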
Target sequence (P11712 whole entry, looked up): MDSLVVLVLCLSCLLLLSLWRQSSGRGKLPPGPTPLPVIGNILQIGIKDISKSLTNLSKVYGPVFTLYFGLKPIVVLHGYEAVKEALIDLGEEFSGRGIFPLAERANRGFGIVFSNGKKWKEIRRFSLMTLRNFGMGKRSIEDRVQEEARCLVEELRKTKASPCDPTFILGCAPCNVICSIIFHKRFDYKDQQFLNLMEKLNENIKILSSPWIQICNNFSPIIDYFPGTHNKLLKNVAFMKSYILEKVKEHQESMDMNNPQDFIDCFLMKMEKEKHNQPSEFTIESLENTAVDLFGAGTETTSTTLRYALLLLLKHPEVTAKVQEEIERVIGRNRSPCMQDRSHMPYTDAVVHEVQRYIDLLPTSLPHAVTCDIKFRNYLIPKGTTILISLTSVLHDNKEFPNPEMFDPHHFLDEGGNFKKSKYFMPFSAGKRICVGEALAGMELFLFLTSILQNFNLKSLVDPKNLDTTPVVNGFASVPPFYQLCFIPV
CYP2C9 activ – human CYP2C9 activators, primary screen, biochemical, luminescence | activation factor at 5 µM | 1.4% of 96,000 active | recombinant CYP2C9, luciferin-H conversion; active compounds read high; factor 1 = untreated enzyme, 0 = blocked | Cytochrome P450 2C9 (Homo sapiens), P11712;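 active = activation factor of 2 or more for CYP2C9 at a 5 µM dose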;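 also: 0 = sulfaphenazole-blocked wells and 1 = vehicle-only wells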
PostGolgi ctrl – growth inhibition of yeast control strain, primary screen, counter-screen for post-Golgi transport modulator project. 5% of 98,000 active. inhibition, % at 10 µM. efflux-deficient yeast background strain, growth absorbance A615, 16 h
* marks the source's active call; other numbers are inactive results; . = not tested or not shown. Rows were chosen to be rich in hits. Some 32% of all compounds tested hit in one or more screens of this group. Rule as the data show it, unless noted: active = inhibition above about 30%; inactive = the rest.

SMILES	CYP2C19 activ	CYP2C19 inhib	PostGolgi yeast	CYP2C9 inhib	CYP2C9 activ	PostGolgi ctrl
COc1ccccc1NC(=O)Oc1ccc(NC(=O)c2ccco2)cc1	0.7	29	5	-74	1.7	-2
CCn1c2ccccc2c2nnc(SCC(=O)c3ccccc3)nc21	0.6	36	-1	-4	1	6
Cc1csc(NC(=O)CCCSc2nc3ccccc3s2)n1	0.1	88*	7	52*	0.5	12
O=C(CSc1c[nH]c2ccccc12)NCc1ccc2c(c1)OCO2	0	100*	-2	96*	0	13
COc1cc(S(=O)(=O)NC2CCCC2)c(OC)cc1Cl	0	99*	-6	42	0.6	30
O=C(Nc1nnc(COc2ccc(Cl)cc2)s1)c1ccc([N+](=O)[O-])cc1	1.1	-14	22	-2	1	2
O=C(CCCN1C(=O)CCC1=O)Nc1ccccc1F	0.9	12	-8	20	0.8	5
COc1ccc(CC(=O)NNC(=S)Nc2ccc(Br)cc2)cc1	0.6	42	1	52*	0.5	10
C=CCn1c(SCc2c(C)noc2C)nc2sc3c(c2c1=O)CCCCC3	0.4	56*	-3	95*	0	10
Cc1[nH]nc(-c2ccc(O)c(C)c2O)c1-c1cnn(-c2ccccc2)c1	0	99*	-11	99*	0	8
Cc1cccc(NC(=S)NC(=O)/C=C/c2ccco2)n1	0.5	50	-8	55*	0.5	12
CN(CC(=O)NCc1ccc(Cl)cc1)S(=O)(=O)c1cccc2nsnc12	0.2	82*	-4	20	0.8	2
CCOC(=O)C(C(=O)Nc1ccccc1C)C1CCCCC1 (stereo unspecified)	0.6	35	-5	24	0.8	3
Cc1ccc(Cn2nnc3c(=O)[nH]c(C4CCN(S(=O)(=O)c5cc(C)ccc5C)CC4)nc32)cc1	0.2	79*	5	97*	0	4
Cc1nnc(NC(=O)c2oc3c(ccc4ccccc43)c2C)s1	0.8	22	0	-1	1	23
N#Cc1c(NCc2ccccc2)ccnc1NCc1cccnc1	0	99*	0	56*	0.4	10
O=C(CN1C(=O)c2ccccc2S1(=O)=O)N1CCN(Cc2ccc3c(c2)OCO3)CC1	0.8	18	-7	35	0.7	13
c1ccc2c(CSc3nnc(-c4ccncc4)o3)cccc2c1	0	96*	-6	91*	0.1	3
COc1ccc(C(C(=O)NC2CCCC2)N(CCN(C)C)C(=O)c2snc(C(N)=O)c2N)cc1 (stereo unspecified)	1	-2	-4	-4	1	-7
CCNC(=S)NNC(=O)c1cc(-c2ccccc2C)nc2ccccc12	1	0	-4	60*	0.4	13
CCCC(C)n1[nH]c(=O)cc1N (stereo unspecified)	.	.	2	.	.	2
CCCS(=O)(=O)N1CCCC(C(=O)NCCN(C)Cc2ccccc2)C1 (stereo unspecified)	0.9	11	3	12	0.9	9
CCOC(=O)n1c(=O)oc2cc(S(=O)(=O)N3CCCCC3)ccc21	.	.	-5	.	.	-1
COc1cc(C(=O)N2CCN=C2c2ccccc2)cc(OC)c1OC	0.6	41	-13	-6	1.1	17
CCCCc1ccc(NC(=S)NCc2cccs2)cc1	0.9	9	-4	8	0.9	29
SMILES	CYP2C19 activ	CYP2C19 inhib	PostGolgi yeast	CYP2C9 inhib	CYP2C9 activ	PostGolgi ctrl
Cn1c(SCc2ccccc2)nnc1-c1ccncc1	0.1	91*	17	34	0.7	10
COCCCNC(=O)CCn1c(=O)c2ccccc2n(CC(=O)Nc2c(C)cccc2C)c1=O	1	-2	15	17	0.8	5
CN(C)S(=O)(=O)N(Cc1ccc(Br)cc1)c1ccccc1	0.1	86*	15	42	0.6	13
Cc1nc(S/C(=C/c2ccc(-c3cccc(Cl)c3)o2)C(=O)O)n[nH]1	1.1	-5	1	-4	1	2
CCN(CC)c1ccc(C(=O)OCc2cc(=O)oc3cc(O)ccc23)cc1	0.1	94*	-5	-100	2*	4
Cc1c(C)c2ccc(OC3CCCCC3=O)cc2oc1=O (stereo unspecified)	1	4	0	14	0.9	5
O=S(=O)(c1ccc(-c2csc(=Nc3ccccc3)n2CCCN2CCOCC2)cc1)N1CCOCC1	0.4	56*	0	36	0.6	8
O=S(=O)(NC1CCCCC1NS(=O)(=O)c1ccc(F)cc1)c1ccc(F)cc1 (stereo unspecified)	0.4	62*	8	87*	0.1	-4
COc1ccccc1NC(=S)NC(=O)CCCOc1ccc(Cl)cc1Cl	0.9	13	-1	34	0.7	8
O=C1C2C(C(=O)N1Cc1cccnc1)C1C=CC2C12CC2 (stereo unspecified)	0.3	66*	-10	-1	1	-3
CS(=O)(=O)N(CC(=O)NC1CCCC1)c1ccc2c(c1)OCCO2	0.8	21	-2	9	0.9	4
O=CNC(=O)c1ccccc1C(=O)O	1.1	-9	10	-17	1.2	-7
Cc1cc2nc(SCCN3CCCC3)[nH]c2cc1C	0.9	8	-5	-2	1	2
Fc1ccc(-c2csc3nnc(SCc4cccnc4)n23)cc1	0.2	83*	-5	10	0.9	4
CN(Cc1c(F)cccc1Cl)c1nnnn1-c1ccccc1	0	100*	-8	35	0.7	6
Cc1ccc(CNC(=O)C(OC(=O)c2ccco2)C(C)C)cc1 (stereo unspecified)	0.1	86*	-6	61*	0.4	-4
c1ccc(OCc2nn3c(-c4ccccn4)nnc3s2)cc1	0.6	44	3	29	0.7	9
COc1ccc(-c2nc(C#N)c(NCCCn3ccnc3)o2)cc1OC	0.2	81*	4	86*	0.1	-5
COc1ccc(C2(NC(C)=O)CCN(C(=O)c3ccco3)CC2)cc1	0.7	29	24	40	0.6	2
Cc1ccc(-n2nc3c([n+]2[O-])CCc2c-3no[n+]2[O-])cc1	1.2	-22	1	-34	1.3	15
COc1ccccc1OCCSc1nc2ccccc2c(=O)[nH]1	0.4	59*	19	43	0.6	1
CCC(=O)N1CCc2cc(OC)c(OC)cc2C1COc1ccc(C(=O)OC)cc1 (stereo unspecified)	0.4	60*	8	33	0.7	12
CC(Nc1cc(=O)n(C)c(=O)[nH]1)c1ccccc1 (stereo unspecified)	0.9	6	5	41	0.6	14
COc1ccc(OC)c(C2C(C(=O)c3cccs3)=C(O)C(=O)N2CCN(C)C)c1 (stereo unspecified)	1.1	-6	-13	-3	1	4
FC(F)(F)c1cccc(CN2CCCCCC2)c1	0.7	32	3	2	1	6
